Rows were chosen to be rich in hits. Some 3.5% of all compounds tested hit in one or more screens of this group.
GPR151 ag = activators of human GPR151, primary screen, cell-based, PathHunter beta-arrestin, luminescence. hit rate 1% among 650,000. PathHunter beta-arrestin GPR151 cells. activation, % at 11.2 µM. G-protein coupled receptor 151 (Homo sapiens), Q8TDV0; in the data active means activation above about 4.9%;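 further: 0% = median of compound wells and 100% = cells with positive control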
Target sequence (Q8TDV0 whole entry, looked up): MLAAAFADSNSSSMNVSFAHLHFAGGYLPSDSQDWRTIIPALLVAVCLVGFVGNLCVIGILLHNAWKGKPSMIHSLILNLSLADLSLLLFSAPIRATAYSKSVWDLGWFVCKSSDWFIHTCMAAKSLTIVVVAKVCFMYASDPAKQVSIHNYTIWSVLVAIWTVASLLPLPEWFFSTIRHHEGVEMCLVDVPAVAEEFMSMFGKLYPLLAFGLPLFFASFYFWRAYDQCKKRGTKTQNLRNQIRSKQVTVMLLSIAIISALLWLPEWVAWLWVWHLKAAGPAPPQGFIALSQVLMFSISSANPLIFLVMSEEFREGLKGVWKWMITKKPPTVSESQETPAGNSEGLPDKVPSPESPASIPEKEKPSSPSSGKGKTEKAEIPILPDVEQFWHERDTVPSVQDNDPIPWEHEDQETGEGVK
TEAD-YAP block = TEAD-YAP interaction inhibition, primary screen, TEAD-YAP interaction inhibitor project, luminescence, HEK-TIYL cells; AID 1259422, 2018; inhibition, % at 9.12 µM; TEAD-Gal4/YAP UAS-luciferase luminescence; hit rate 1.4% among 640,000; in the data active means inhibition above about 32%;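 further: 0% = median of test compound wells and 100% = reference inhibitor wells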
MITF primary = MITF inhibitors, primary screen, biochemical, AlphaScreen, human | Microphthalmia-associated transcription factor (Homo sapiens), O75030 | AlphaScreen MITF homodimerization, bead proximity signal | inhibition, % at 2.6 µM | hit rate 0.91% among 650,000 | AID 1259374, 2018; in the data active means inhibition above about 50%;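 further: 0% = vehicle wells with protein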
FBW7 activator = FBW7 E3 ligase activators, primary screen, biochemical, AlphaScreen, human; F-box/WD repeat-containing protein 7 (Homo sapiens), Q969H0; AlphaScreen FBW7–phospho-cyclin E peptide binding, activator screen; normalized activity (activation), % at 26.1 µM; hit rate 0.13% among 650,000; AID 1259310, 2017; in the data active means normalized activity above about 1.9%;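 further: purified mutant Fbw7 with reduced substrate affinity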
GPR151 confirm = GPR151 activators, triplicate retest, confirmation, cell-based, PathHunter beta-arrestin, luminescence; shares compounds with GPR151 ag; GPR151 PathHunter beta-arrestin cells, 90 min; % of EA-reagent control over plate median; activation, % at 11.2 µM; 6,700 tested, under 10 active; AID 1508609, 2020;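 active means mean percent activation across replicates above the confirmation screen cutoff of 4.91%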
GPR119 ag = GPR119 activators in beta-arrestin cells, counter-screen for GPR151 activator project, cell-based, PathHunter beta-arrestin, luminescence, triplicate. hit rate 0.3% among 6,700. 90 min; 0 = compound-well median, 100 = enzyme-acceptor control. AID 1508611, 2020. shares compounds with GPR151 ag. activation, % at 11.2 µM;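 active means mean percent activation in the counterscreen above 29.09%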;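 further: counterscreen on off-target GPR119 to flag nonselective hits from the GPR151 activator screen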
Numbers without * were called inactive.

For O=C1NC2(CCCCCC2)Cc2ccccc21 the results were GPR151 ag 7.9*, TEAD-YAP block -14.4, MITF primary -6.1, FBW7 activator -0.2, GPR151 confirm -0.3 and GPR119 ag 0.6.
For COCCNc1nc(SCC(=O)NCCc2ccc(S(N)(=O)=O)cc2)nc2ccccc12 the results were GPR151 ag 4.9*, TEAD-YAP block 0.2, MITF primary 2.6, FBW7 activator 0.0, GPR151 confirm -0.8 and GPR119 ag -12.2.
Screening COc1cccc(CCC(=O)N2CCCC(N3CCC(CO)CC3)C2)c1 (configuration not stated) returned GPR151 ag 8.1*, TEAD-YAP block 9.7, MITF primary 12.5, FBW7 activator 0.0, GPR151 confirm -0.4 and GPR119 ag -9.6.
For O=c1cc(Cc2ccccc2)nc2c(-c3ccccc3)c[nH]n12 the results were GPR151 ag 7.4*, TEAD-YAP block 16.3, MITF primary 2.6, FBW7 activator -0.4, GPR151 confirm 1.0 and GPR119 ag 4.8.
For COC(=O)c1c(N)sc(C)c1-c1cccc(Cl)c1 the results were GPR151 ag 6.0*, TEAD-YAP block 1.2, MITF primary -4.6, FBW7 activator 0.2, GPR151 confirm 0.9 and GPR119 ag 17.6.
For COc1ccc(Nc2nccn3c(-c4cccc(NC(C)=O)c4)cnc23)cc1 the results were GPR151 ag -6.6, TEAD-YAP block 7.8, MITF primary -6.8 and FBW7 activator 0.7.
For CC(=O)N(C(C)=O)c1ccc(-c2cnc(-c3ccc(N(C(C)=O)C(C)=O)cc3)nc2)cc1 the results were GPR151 ag 0.6, TEAD-YAP block -0.2, MITF primary 5.1 and FBW7 activator -0.2.
`CCN1C(=O)/C(=C/c2ccc(C=O)cc2)SC1=S` gave GPR151 ag 1.1, TEAD-YAP block -4.2, MITF primary -1.4 and FBW7 activator -0.1.
`Cc1ccc(-c2cccc3cnc(Nc4cccc(C(=O)N5CCCC5)c4)nc23)cn1` gave GPR151 ag 1.7, TEAD-YAP block 24.6, MITF primary 17.8 and FBW7 activator -0.3.
For CCOc1ccc(/C=N/Nc2ncc(Br)cn2)c(O)c1 the results were GPR151 ag -1.0, TEAD-YAP block -47.5, MITF primary 41.6 and FBW7 activator -0.6.
For CC[n+]1c(C)n(CC(N)=O)c2cc(-c3nnc4n3CCCCC4)ccc21 the results were GPR151 ag 0.3, TEAD-YAP block -17.9, MITF primary -3.3 and FBW7 activator -0.1.
`COc1ccc(CCNc2ncnc3nc(NCCN4CCOCC4)[nH]c23)cc1` gave GPR151 ag 5.6*, TEAD-YAP block 11.0, MITF primary 7.1, FBW7 activator -0.2, GPR151 confirm 0.8 and GPR119 ag -0.7.
`COc1ccccc1NC(=O)N1CCC(C(=O)c2ccc(F)cc2)CC1` gave GPR151 ag 5.7*, TEAD-YAP block 1.0, MITF primary -4.7, FBW7 activator 0.1, GPR151 confirm 1.5 and GPR119 ag 6.0.
`Cc1nc(-c2ccc(S(=O)(=O)N3CCOCC3)cc2)cs1` gave GPR151 ag 8.6*, TEAD-YAP block 0.5, MITF primary 3.8, FBW7 activator 0.0, GPR151 confirm 0.3 and GPR119 ag 2.2.
For CCOC(=O)c1cc(N2C(=O)C3C4C=CC(CC4)C3C2=O)ccc1Cl (configuration not stated) the results were GPR151 ag 10.3*, TEAD-YAP block 8.1, MITF primary 4.1, FBW7 activator 0.3, GPR151 confirm -0.2 and GPR119 ag 7.2.
`COc1ccc2c(c1)CC(C(=O)Nc1ccc(-c3ccnc(N)n3)cc1)CO2` (configuration not stated) gave GPR151 ag 5.2*, TEAD-YAP block 4.3, MITF primary -13.8, FBW7 activator 13.9*, GPR151 confirm 0.8 and GPR119 ag 8.9.
CCCCCCCNC(=O)COc1ccc2c(c1)C(=O)CC(C)(C)O2 was read as GPR151 ag 1.0, TEAD-YAP block 2.6, MITF primary -11.9 and FBW7 activator 0.1.
For CC(C)CN(CC(C)C)C(=O)CN1C(=O)NC(C)(c2ccccc2Cl)C1=O (configuration not stated) the results were GPR151 ag 0.9, TEAD-YAP block -2.5, MITF primary -3.1 and FBW7 activator 0.0.
O=C(Cn1c(=O)n(-c2ccc(F)cc2)c(=O)c2oc3ccccc3c21)NCc1ccco1 was read as GPR151 ag 1.8, TEAD-YAP block -3.3, MITF primary 12.9 and FBW7 activator 0.0.
For CCOC(=O)C1CCN(c2c(N3CCN(c4cccc(Cl)c4)CC3)c(=O)c2=O)CC1 the results were GPR151 ag 5.2*, TEAD-YAP block -5.1, MITF primary 3.0, FBW7 activator 0.1, GPR151 confirm -0.9 and GPR119 ag -16.0.
For O=C(O)C(=O)/C=C(\O)c1ccc(Cl)cc1 the results were GPR151 ag 13.2*, TEAD-YAP block 10.7, MITF primary 3.2, FBW7 activator 0.0, GPR151 confirm 0.3 and GPR119 ag 5.9.
`CCOc1ccc(NC(=O)C(C)N(c2ccc(OCC)cc2)S(C)(=O)=O)cc1` (configuration not stated) gave GPR151 ag 0.6, TEAD-YAP block -6.8, MITF primary 6.9 and FBW7 activator 0.1.
For CCC(C)c1ccc(NC(=O)CN(C)CC(=O)Nc2cccc(OC)c2)cc1 (configuration not stated) the results were GPR151 ag 6.1*, TEAD-YAP block -1.0, MITF primary 33.0, FBW7 activator -0.3, GPR151 confirm 0.5 and GPR119 ag -3.1.
Screening COc1ccc(Nc2nc(N)nc(CN3C(=O)c4ccccc4C3=O)n2)cc1 returned GPR151 ag 6.9*, TEAD-YAP block 0.0, MITF primary 3.1, FBW7 activator -0.3, GPR151 confirm 0.1 and GPR119 ag -2.2.
`O=C(c1ccccc1)c1cccn1CC(=O)N1CCCC1` gave GPR151 ag 0.5, TEAD-YAP block -0.1, MITF primary 7.0 and FBW7 activator 0.2.
For CC(C)(C)c1ccc(C(=O)Nc2ccc3oc(-c4ccc(C(C)(C)C)cc4)nc3c2)cc1 the results were GPR151 ag 1.2, TEAD-YAP block -6.9, MITF primary 8.6 and FBW7 activator 0.1.
`O=C(C1CCCO1)N1C2CCC1CC(c1ccc(F)cc1)C2` (configuration not stated) gave GPR151 ag 0.9, TEAD-YAP block 11.0, MITF primary 5.1 and FBW7 activator 0.0.

Compound activity (PubChem)
